# Key:
# Experiment in all cases: DAPPL (digital affinity profiling via proximity ligation, sequencing); 10 mM Tris-HCl pH 7.5, 50 mM NaCl, 1 mM DTT, 4% glycerol, room temperature, 30 min; GST-TFs on glutathione beads, 16-mer random dsDNA library, 0.1% formaldehyde crosslink after washing; high values mean tight binding
# FLI1 = target: T1, FLI1 (Homo sapiens, UniProt Q01543 1-452); conditions: protein: recombinant; tags: N-terminal GST; dsDNA, one strand shown
# T1 sequence: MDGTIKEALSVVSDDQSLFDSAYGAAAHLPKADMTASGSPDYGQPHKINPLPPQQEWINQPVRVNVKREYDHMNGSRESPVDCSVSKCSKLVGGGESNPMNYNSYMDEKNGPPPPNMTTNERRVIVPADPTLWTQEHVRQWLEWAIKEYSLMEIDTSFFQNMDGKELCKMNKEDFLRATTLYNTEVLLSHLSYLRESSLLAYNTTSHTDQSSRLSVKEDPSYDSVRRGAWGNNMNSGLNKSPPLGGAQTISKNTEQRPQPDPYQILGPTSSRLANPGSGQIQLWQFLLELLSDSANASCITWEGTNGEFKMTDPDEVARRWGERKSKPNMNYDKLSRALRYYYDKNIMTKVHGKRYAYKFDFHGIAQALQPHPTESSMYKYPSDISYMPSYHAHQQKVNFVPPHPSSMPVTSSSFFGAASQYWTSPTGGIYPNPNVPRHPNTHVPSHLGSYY
# How it was run: (§1)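 Binding signal is defined as a hexamer's read frequency for one factor over its frequency for the tag-only sample. To obtain reads, GST-fused human transcription factors were expressed in yeast, captured on glutathione beads, barcoded with DNA and pooled with that sample. Pools met 200 nmole of a 16-mer random double-stranded DNA library in Tris/NaCl/DTT/glycerol buffer for 30 min at room temperature before washing, 0.1% formaldehyde crosslinking, proximity ligation (BsaI/T4 ligase, 1 h, 37 °C), PCR and Illumina NextSeq500 sequencing.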
# ELK1 = target: T2, ELK1 (Homo sapiens, UniProt P19419 1-428); conditions: protein: recombinant; tags: N-terminal GST; dsDNA, one strand shown
# T2 sequence: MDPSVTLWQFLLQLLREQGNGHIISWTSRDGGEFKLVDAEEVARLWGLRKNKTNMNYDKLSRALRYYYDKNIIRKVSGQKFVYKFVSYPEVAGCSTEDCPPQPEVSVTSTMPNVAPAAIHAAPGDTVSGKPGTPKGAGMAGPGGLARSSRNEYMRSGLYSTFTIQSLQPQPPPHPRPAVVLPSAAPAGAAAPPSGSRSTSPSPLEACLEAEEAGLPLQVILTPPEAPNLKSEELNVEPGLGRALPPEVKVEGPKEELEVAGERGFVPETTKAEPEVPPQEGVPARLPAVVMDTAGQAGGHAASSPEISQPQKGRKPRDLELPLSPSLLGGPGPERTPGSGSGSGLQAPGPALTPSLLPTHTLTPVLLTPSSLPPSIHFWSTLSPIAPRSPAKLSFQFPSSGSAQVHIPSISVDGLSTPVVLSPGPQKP
# How it was run: as §1
# GABPA = target: T3, GABPA (Homo sapiens, UniProt Q06546 1-454); conditions: protein: recombinant; tags: N-terminal GST; dsDNA, one strand shown
# T3 sequence: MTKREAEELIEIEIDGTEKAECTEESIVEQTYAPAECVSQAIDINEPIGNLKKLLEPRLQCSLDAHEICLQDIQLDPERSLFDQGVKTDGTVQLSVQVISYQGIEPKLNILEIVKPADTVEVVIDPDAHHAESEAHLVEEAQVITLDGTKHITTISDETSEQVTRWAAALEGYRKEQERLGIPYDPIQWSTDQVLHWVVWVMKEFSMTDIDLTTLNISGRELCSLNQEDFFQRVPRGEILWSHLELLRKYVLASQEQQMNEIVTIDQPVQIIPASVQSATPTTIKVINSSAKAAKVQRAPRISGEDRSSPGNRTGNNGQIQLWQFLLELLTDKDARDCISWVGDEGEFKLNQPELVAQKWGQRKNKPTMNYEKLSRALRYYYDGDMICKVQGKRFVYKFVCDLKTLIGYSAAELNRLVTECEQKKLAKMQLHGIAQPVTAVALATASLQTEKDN
# How it was run: as §1
# ERG = target: T4, ERG (Homo sapiens, UniProt P11308 1-479); conditions: protein: recombinant; tags: N-terminal GST; dsDNA, one strand shown
# T4 sequence: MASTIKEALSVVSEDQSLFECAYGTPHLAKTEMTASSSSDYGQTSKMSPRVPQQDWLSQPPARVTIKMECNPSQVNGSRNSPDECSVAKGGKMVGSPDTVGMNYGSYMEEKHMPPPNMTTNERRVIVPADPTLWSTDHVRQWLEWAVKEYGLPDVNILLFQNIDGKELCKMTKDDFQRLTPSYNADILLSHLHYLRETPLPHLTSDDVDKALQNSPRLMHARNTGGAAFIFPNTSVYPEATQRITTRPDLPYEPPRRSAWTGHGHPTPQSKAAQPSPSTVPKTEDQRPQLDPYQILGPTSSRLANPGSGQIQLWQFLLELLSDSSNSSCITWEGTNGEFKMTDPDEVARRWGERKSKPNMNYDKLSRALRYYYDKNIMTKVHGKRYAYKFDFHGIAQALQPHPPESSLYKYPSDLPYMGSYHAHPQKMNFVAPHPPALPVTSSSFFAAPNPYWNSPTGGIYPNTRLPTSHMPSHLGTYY
# How it was run: as §1
# ELF1 = ELF1 (Homo sapiens, UniProt P32519 1-619); conditions: protein: recombinant; tags: N-terminal GST; dsDNA, one strand shown
# How it was run: as §1
# EHF = target: T5, EHF (Homo sapiens, UniProt Q9NZC4 1-300); conditions: protein: recombinant; tags: N-terminal GST; dsDNA, one strand shown
# T5 sequence: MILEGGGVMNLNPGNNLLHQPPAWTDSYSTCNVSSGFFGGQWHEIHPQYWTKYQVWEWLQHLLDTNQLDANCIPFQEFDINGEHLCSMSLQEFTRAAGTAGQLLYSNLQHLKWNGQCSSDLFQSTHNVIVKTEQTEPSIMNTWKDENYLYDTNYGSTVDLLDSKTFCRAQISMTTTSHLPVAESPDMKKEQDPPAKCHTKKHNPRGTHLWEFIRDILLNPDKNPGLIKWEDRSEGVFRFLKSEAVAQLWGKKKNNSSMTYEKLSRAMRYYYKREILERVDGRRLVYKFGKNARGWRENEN
# How it was run: as §1
# SPI1 = SPI1 (Homo sapiens, UniProt P17947 1-270); conditions: protein: recombinant; tags: N-terminal GST; dsDNA, one strand shown
# How it was run: as §1
# SPIB = SPIB (Homo sapiens, UniProt Q01892 1-262); conditions: protein: recombinant; tags: N-terminal GST; dsDNA, one strand shown
# How it was run: as §1
# ELK3 = target: T6, ELK3 (Homo sapiens, UniProt P41970 1-407); conditions: protein: recombinant; tags: N-terminal GST; dsDNA, one strand shown
# T6 sequence: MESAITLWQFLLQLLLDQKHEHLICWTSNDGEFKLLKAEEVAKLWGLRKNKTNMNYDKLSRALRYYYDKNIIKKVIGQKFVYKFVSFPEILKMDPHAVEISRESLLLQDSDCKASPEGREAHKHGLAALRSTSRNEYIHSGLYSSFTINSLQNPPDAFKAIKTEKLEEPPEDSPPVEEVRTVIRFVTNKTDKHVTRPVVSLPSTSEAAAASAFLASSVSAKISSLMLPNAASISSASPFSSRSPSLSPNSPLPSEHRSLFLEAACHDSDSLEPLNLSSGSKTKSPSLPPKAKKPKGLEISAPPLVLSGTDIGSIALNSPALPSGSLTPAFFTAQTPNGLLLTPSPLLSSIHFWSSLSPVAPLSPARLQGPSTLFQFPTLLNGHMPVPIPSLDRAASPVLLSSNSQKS
# How it was run: as §1
# FEV = target: T7, FEV (Homo sapiens, UniProt Q99581 1-238); conditions: protein: recombinant; tags: N-terminal GST; dsDNA, one strand shown
# T7 sequence: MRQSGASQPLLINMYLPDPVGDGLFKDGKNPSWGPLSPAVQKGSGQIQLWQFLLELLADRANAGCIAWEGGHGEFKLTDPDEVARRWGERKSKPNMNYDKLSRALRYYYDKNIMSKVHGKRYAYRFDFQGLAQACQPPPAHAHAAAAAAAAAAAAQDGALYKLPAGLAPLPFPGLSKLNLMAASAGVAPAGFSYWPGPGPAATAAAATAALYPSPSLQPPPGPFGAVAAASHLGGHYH
# How it was run: as §1
# ETV5 = ETV5 (Homo sapiens, UniProt P41161 1-510); conditions: protein: recombinant; tags: N-terminal GST; dsDNA, one strand shown
# How it was run: as §1
# HSF1 = HSF1 (Homo sapiens, UniProt Q00613 1-529); conditions: protein: recombinant; tags: N-terminal GST; chain copies: 3; dsDNA, one strand shown
# How it was run: as §1
# SPIC = target: T8, SPIC (Homo sapiens, UniProt Q8N5J4 1-248); conditions: protein: recombinant; tags: N-terminal GST; dsDNA, one strand shown
# T8 sequence: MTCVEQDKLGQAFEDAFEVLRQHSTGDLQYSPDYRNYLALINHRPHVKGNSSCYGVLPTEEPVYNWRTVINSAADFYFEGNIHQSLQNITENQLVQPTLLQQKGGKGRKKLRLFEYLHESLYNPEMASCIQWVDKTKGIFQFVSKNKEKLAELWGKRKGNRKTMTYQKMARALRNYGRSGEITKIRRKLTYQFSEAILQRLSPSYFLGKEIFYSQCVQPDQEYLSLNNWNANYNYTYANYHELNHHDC
# How it was run: as §1
# ELF4 = ELF4 (Homo sapiens, UniProt Q99607 1-663); conditions: protein: recombinant; tags: N-terminal GST; dsDNA, one strand shown
# How it was run: as §1
# ELK4 = target: T9, ELK4 (Homo sapiens, UniProt P28324-2 1-405); conditions: protein: recombinant; tags: N-terminal GST; dsDNA, one strand shown
# T9 sequence: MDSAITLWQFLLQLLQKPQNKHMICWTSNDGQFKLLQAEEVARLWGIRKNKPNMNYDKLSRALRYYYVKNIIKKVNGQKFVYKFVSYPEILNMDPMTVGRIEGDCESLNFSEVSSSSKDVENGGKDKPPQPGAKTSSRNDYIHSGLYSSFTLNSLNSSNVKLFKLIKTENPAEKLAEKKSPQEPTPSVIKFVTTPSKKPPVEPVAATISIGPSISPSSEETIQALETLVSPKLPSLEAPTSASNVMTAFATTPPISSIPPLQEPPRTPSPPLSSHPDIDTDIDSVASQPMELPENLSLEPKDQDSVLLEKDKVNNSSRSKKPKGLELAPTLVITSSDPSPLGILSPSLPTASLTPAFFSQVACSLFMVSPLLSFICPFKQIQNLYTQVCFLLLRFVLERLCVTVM
# How it was run: as §1
# ETV2 = target: T10, ETV2 (Homo sapiens, UniProt O00321 1-342); conditions: protein: recombinant; tags: N-terminal GST; dsDNA, one strand shown
# T10 sequence: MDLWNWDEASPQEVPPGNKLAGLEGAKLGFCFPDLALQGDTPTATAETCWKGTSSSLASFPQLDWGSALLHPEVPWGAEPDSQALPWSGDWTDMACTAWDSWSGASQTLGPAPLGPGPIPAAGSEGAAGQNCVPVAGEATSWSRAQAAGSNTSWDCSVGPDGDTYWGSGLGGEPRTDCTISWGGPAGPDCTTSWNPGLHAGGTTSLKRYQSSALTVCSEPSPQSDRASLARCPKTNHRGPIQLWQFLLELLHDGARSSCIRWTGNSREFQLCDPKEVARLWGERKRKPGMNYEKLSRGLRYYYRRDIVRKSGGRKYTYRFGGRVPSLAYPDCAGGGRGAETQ
# How it was run: as §1
# ELF3 = target: T11, ELF3 (Homo sapiens, UniProt P78545 1-371); conditions: protein: recombinant; tags: N-terminal GST; dsDNA, one strand shown
# T11 sequence: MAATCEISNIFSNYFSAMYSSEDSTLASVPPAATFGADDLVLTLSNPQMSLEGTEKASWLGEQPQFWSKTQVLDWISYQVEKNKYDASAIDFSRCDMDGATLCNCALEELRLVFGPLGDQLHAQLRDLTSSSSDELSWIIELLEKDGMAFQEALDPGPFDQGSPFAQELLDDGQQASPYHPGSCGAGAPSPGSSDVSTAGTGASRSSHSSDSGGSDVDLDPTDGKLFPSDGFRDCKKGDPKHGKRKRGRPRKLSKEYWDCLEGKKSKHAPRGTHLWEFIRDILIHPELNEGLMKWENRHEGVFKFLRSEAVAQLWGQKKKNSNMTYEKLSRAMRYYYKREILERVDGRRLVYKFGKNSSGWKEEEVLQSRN
# How it was run: as §1
# CRX = CRX (Homo sapiens, UniProt O43186 1-299); conditions: protein: recombinant; tags: N-terminal GST; dsDNA, one strand shown
# How it was run: as §1
# ETV1 = ETV1 (Homo sapiens, UniProt P50549 1-477); conditions: protein: recombinant; tags: N-terminal GST; dsDNA, one strand shown
# How it was run: as §1
# SPIB, sequence (Q01892 whole entry): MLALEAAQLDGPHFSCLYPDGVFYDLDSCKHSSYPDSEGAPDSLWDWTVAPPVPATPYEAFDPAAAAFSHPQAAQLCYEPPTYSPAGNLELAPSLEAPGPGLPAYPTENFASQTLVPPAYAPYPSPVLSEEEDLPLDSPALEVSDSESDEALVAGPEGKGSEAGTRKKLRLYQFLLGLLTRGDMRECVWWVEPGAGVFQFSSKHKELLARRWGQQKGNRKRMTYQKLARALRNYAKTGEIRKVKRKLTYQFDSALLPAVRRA
# ETV5, sequence (P41161 whole entry): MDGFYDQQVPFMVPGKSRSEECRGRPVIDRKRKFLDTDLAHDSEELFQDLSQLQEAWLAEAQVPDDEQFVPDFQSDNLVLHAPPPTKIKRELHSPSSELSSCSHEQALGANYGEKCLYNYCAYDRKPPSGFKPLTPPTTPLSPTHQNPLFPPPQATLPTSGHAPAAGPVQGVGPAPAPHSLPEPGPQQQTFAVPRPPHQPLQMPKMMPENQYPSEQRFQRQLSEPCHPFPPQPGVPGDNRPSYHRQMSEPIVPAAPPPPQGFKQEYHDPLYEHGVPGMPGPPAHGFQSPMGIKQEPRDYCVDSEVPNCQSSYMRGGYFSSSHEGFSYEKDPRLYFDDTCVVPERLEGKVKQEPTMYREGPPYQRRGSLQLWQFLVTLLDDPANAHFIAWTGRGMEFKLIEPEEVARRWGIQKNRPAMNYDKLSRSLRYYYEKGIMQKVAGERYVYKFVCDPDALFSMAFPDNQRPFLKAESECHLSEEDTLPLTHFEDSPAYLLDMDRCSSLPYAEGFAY
# ELF1, sequence (P32519 whole entry): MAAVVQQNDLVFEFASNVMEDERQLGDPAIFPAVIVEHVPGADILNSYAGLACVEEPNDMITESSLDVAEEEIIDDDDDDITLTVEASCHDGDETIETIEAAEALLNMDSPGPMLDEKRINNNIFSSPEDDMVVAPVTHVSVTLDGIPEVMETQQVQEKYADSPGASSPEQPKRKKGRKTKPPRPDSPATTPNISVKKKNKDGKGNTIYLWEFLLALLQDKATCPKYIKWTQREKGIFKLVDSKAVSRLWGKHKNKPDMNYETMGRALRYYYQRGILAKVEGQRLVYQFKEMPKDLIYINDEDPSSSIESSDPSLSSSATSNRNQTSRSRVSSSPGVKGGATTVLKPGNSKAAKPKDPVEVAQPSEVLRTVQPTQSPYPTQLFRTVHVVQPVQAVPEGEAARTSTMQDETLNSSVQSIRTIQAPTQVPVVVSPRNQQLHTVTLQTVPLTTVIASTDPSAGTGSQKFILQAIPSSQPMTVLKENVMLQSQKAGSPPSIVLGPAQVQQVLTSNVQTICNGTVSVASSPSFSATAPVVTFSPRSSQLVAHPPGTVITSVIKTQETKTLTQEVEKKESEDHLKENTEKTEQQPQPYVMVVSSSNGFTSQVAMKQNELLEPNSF
# ETV1, sequence (P50549 whole entry): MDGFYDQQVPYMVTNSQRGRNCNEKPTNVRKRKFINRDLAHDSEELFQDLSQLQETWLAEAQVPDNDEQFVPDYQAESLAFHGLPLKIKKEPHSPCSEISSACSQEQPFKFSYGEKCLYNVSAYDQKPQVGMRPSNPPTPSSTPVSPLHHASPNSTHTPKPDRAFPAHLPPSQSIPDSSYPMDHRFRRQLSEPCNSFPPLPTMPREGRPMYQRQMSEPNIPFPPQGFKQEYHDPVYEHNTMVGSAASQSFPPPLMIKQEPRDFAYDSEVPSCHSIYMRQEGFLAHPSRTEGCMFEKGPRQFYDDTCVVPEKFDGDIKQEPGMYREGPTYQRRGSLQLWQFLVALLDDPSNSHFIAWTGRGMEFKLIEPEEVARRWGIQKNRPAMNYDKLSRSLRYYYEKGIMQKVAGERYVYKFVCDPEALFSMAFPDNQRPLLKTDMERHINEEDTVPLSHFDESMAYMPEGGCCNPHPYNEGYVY
# ELF4, sequence (Q99607 whole entry): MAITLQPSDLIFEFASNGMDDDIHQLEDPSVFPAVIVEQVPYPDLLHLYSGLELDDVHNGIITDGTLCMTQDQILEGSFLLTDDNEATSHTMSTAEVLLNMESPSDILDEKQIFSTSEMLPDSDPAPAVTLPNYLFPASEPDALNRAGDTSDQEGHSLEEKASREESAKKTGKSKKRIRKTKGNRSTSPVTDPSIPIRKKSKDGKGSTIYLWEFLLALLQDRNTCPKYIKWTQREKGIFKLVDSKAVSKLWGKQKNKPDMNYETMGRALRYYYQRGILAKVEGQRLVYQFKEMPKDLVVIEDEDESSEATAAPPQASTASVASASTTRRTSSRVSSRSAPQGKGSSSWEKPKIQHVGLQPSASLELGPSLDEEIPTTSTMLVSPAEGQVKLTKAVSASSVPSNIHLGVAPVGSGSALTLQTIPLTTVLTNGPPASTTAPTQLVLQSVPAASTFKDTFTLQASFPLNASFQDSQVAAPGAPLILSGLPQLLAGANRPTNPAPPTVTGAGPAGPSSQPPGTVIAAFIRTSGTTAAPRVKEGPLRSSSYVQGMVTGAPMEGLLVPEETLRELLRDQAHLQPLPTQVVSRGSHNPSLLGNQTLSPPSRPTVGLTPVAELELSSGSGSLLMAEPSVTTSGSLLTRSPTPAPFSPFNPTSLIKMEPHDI
# CRX, sequence (O43186 whole entry): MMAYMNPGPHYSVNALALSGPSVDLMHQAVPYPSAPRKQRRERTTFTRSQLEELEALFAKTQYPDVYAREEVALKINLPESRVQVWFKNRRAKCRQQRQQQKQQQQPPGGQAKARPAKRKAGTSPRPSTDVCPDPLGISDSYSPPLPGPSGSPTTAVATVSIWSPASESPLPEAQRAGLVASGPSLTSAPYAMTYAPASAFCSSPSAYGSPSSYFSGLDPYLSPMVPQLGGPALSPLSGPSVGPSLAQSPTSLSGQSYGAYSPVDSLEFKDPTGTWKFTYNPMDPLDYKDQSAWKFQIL
# HSF1, sequence (Q00613 whole entry): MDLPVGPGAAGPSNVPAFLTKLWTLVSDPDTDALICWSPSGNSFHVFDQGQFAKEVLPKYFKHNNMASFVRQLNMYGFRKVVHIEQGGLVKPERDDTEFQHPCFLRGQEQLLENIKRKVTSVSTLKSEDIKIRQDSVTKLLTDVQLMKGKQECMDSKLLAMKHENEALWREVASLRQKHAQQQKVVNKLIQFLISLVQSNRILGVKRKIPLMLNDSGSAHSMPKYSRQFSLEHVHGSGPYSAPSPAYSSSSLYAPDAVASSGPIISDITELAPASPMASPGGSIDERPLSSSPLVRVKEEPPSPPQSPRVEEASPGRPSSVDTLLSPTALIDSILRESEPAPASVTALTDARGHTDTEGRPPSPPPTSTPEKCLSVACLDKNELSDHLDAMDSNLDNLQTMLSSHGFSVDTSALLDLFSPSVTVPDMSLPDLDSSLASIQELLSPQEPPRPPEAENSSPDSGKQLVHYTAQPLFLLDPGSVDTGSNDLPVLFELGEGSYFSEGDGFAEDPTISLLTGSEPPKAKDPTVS
sequence,measurement,setting,value
ACTTTG,binding signal,FLI1,"1.27 fold enrichment (6-mer frequency, TF over GST control)"
same,binding signal,ELK1,"1.29 fold enrichment (6-mer frequency, TF over GST control)"
same,binding signal,GABPA,"1.12 fold enrichment (6-mer frequency, TF over GST control)"
same,binding signal,ERG,"1.19 fold enrichment (6-mer frequency, TF over GST control)"
same,binding signal,ELF1,"1.26 fold enrichment (6-mer frequency, TF over GST control)"
same,binding signal,EHF,"1.19 fold enrichment (6-mer frequency, TF over GST control)"
same,binding signal,SPI1,"1.2 fold enrichment (6-mer frequency, TF over GST control)"
same,binding signal,SPIB,"1.16 fold enrichment (6-mer frequency, TF over GST control)"
same,binding signal,ELK3,"1.07 fold enrichment (6-mer frequency, TF over GST control)"
same,binding signal,FEV,"1.13 fold enrichment (6-mer frequency, TF over GST control)"
same,binding signal,ETV5,"1.3 fold enrichment (6-mer frequency, TF over GST control)"
same,binding signal,HSF1,"1.14 fold enrichment (6-mer frequency, TF over GST control)"
same,binding signal,SPIC,"1.33 fold enrichment (6-mer frequency, TF over GST control)"
same,binding signal,ELF4,"1.29 fold enrichment (6-mer frequency, TF over GST control)"
same,binding signal,ELK4,"1.22 fold enrichment (6-mer frequency, TF over GST control)"
same,binding signal,ETV2,"1.39 fold enrichment (6-mer frequency, TF over GST control)"
same,binding signal,ELF3,"1.28 fold enrichment (6-mer frequency, TF over GST control)"
same,binding signal,CRX,"1.18 fold enrichment (6-mer frequency, TF over GST control)"
same,binding signal,ETV1,"1.21 fold enrichment (6-mer frequency, TF over GST control)"

# Reference: PMC7862700, “An all-to-all approach to the identification of sequence-specific readers for epigenetic DNA modifications on cytosine”
